This is an account of results in PubChem BioAssay (Tox21).

Inconclusive results are not listed. Where a call stands in place of a potency, no number is given. Active and inactive are the calls of the source. The call rests on the fitted dose curve; in most records, active means well fitted curve in the direction sought with a large enough effect in the repeat runs; inconclusive means weak or mixed curves; inactive means no such curve, though single readings can be large; an effect the other way counts as inactive or inconclusive.

The first experiment in a line: qHTS RealTime-Glo MT Cell Viability Assay in HepG2 cells - 32 hour (AID 1224877). Further: nearly all actives have a fitted effect of over 55% in size. The note with it: RealTime-Glo luminescence; series mostly up to 76.8 µM; activity change, negative = cytotoxic: at the top concentration. The method in brief: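 qHTS, HepG2, 600 cells/well, RealTime-Glo (NanoLuc + prosubstrate) added with cells; 5 h preincubation; DMSO compound addition; 37 C; luminescence at 0/8/16/24/32/40 h.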
For the compound `CC1(C)NC(=O)NC1=O`, the call was inactive.
As to `CCCCCCCCCCN`, the call was inactive.
Same read-out and setting: then `C[Si]1(C)O[Si](C)(C)O[Si](C)(C)O[Si](C)(C)O1`, with “inactive”; and `O=C(O)/C=C/C(=O)O`, with “inactive”.
Take `CC(C)OC(=O)COc1ccc(Cl)cc1Cl`: the call was inactive.
For `O=C(OCC1CCC2OC2C1)C1CCC2OC2C1` (stereo unspecified), the compound was classed as inactive.
`O=C1c2ccccc2CCc2ccccc21`: the outcome was inactive.
For the compound `Nc1nc(N)nc(-c2ccccc2)n1`, the compound was called inactive.
As for `C[C@]12CC[C@@H]3c4ccc(O)cc4CC[C@H]3[C@@H]1C[C@@H](O)[C@@H]2O`, the outcome was inactive.
Same read-out and setting: for `CCO[Si](CCC#N)(OCC)OCC` the value was “inactive”.
As to `O=C1CCCC1`, the outcome was inactive.
The same measure, in the same setting: then `O=C(O)c1ccc(S(=O)(=O)N(Cl)Cl)cc1`, with “inactive”.
In the case of `CCCCCCCCCCCCCCCCO`, the compound was called inactive.
For the compound `CC(C)CC(=O)CC(C)CC(C)C` (stereo unspecified), the result was inactive.
As for `C=C(C)CNCC`, the result was inactive.
On to `CNC(=O)Oc1ccc2c(c1)[C@]1(C)CCN(C)[C@@H]1N2C`, for which the call was inactive.
Take `C=Cc1ccc(C)cc1`: the call was inactive.
As for `O=c1[nH]cnc2[nH]ncc12`, the compound was classed as inactive.
Take `CCOCC(=O)O`: the result was inactive.
Still for that read-out and setting: then `COc1ccccc1OCC(O)CO` (stereo unspecified), with “inactive”.
For `CCCCCCCC=O`, the outcome was inactive.
Turning to `CC(=O)Oc1ccc(C)cc1`, the compound was called inactive.
As for `CSc1ccc(Cl)cc1`, the result was inactive.
Take `CN1C(=O)CC[C@H]1c1cccnc1`: the outcome was inactive.
Regarding `C=CC(=O)OCCC(=O)O`, the compound was called inactive.
For `CNC(=S)N(C)C`, the call was inactive.
With `CCCOC(=O)c1ccccc1`, the result was inactive.
For `Cc1ccc(S(=O)(=O)N=C=O)cc1`, the compound was classed as inactive.
Consider `Cc1ccc(C(C)C)c(O)c1`, for which the call was inactive.
For the compound `CCNc1cccc(C)c1`, the outcome was inactive.
Consider `CCCCOC(=O)c1ccc(N)cc1`, for which the compound was called inactive.
For the compound `CCCCCCC=O`, the outcome was inactive.
In the case of `CC(CCl)OP(=O)(OC(C)CCl)OC(C)CCl` (stereo unspecified), the outcome was inactive.
Turning to `CCCCCCCCCCCC(=O)OC`, the outcome was inactive.
Consider `COC(=O)c1cccnc1`, for which the outcome was inactive.
Turning to `C=CCc1ccc(OC)c(OC)c1`, the outcome was inactive.
On to `CCCCCCCCCCCCCCCC(=O)OC(C)C`, for which the call was inactive.

A short description of a further experiment: A CellTox Green Cytotoxicity Assay to monitor cytotoxicity in HepG2 cells - 24 hour (AID 1224878). Further: nearly all actives have a fitted effect of over 45% in size. The note with it: CellTox Green fluorescence; series mostly up to 76.8 µM; cytotoxicity: at the top concentration. The method in brief:
(§1)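 HepG2 cells, 600/well, preincubated 5 h with CellTox Green dye, then exposed to Tox21 compounds in DMSO at 37 C for up to 40 h. Dead-cell DNA fluorescence read at the indicated time point.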
On to `CC1(C)NC(=O)NC1=O`, for which the Potency result was “inactive”.
For the compound `CCCCCCCCCCN`, the Potency entry was “inactive”.
Turning to `C[Si]1(C)O[Si](C)(C)O[Si](C)(C)O[Si](C)(C)O1`, the “cytotoxicity” value is -0.557% (inactive).
On to `O=C(O)/C=C/C(=O)O`, for which the Potency result is “inactive”.
As for `CC(C)OC(=O)COc1ccc(Cl)cc1Cl`, the Potency result is “inactive”.
Consider `O=C(OCC1CCC2OC2C1)C1CCC2OC2C1` (stereo unspecified), for which the Potency result was “inactive”.
Consider `O=C1c2ccccc2CCc2ccccc21`, for which the Potency result was “inactive”.
For the compound `Nc1nc(N)nc(-c2ccccc2)n1`, the Potency entry was “inactive”.
For the compound `C[C@]12CC[C@@H]3c4ccc(O)cc4CC[C@H]3[C@@H]1C[C@@H](O)[C@@H]2O`, the Potency result was “inactive”.
The same measure, in the same setting: for `CCO[Si](CCC#N)(OCC)OCC` the value was “inactive”.
As to `O=C1CCCC1`, the Potency entry was “inactive”.
`O=C(O)c1ccc(S(=O)(=O)N(Cl)Cl)cc1`: the Potency result was “inactive”.
Take `CCCCCCCCCCCCCCCCO`: the Potency entry was “inactive”.
Take `CC(C)CC(=O)CC(C)CC(C)C` (stereo unspecified): the “cytotoxicity” value was -14% (inactive).
As to `C=C(C)CNCC`, the Potency entry was “inactive”.
As for `CNC(=O)Oc1ccc2c(c1)[C@]1(C)CCN(C)[C@@H]1N2C`, the Potency result was “inactive”.
`C=Cc1ccc(C)cc1`: the Potency entry is “inactive”.
Take `O=c1[nH]cnc2[nH]ncc12`: the Potency entry is “inactive”.
Take `CCOCC(=O)O`: the Potency result is “inactive”.
In the case of `COc1ccccc1OCC(O)CO` (stereo unspecified), the Potency result was “inactive”.
As for `CCCCCCCC=O`, the Potency result was “inactive”.
Consider `CC(=O)Oc1ccc(C)cc1`, for which the “cytotoxicity” value was -16.2% [at 35.3 µM] (inactive).
For `CSc1ccc(Cl)cc1`, the “cytotoxicity” value was 13.7% (inactive).
With `CN1C(=O)CC[C@H]1c1cccnc1`, the Potency entry is “inactive”.
The same measure, in the same setting: for `C=CC(=O)OCCC(=O)O` the value was “inactive”; for `CNC(=S)N(C)C`, “inactive”; for `CCCOC(=O)c1ccccc1`, “inactive”.
For the compound `Cc1ccc(S(=O)(=O)N=C=O)cc1`, the Potency result is “inactive”.
For the compound `Cc1ccc(C(C)C)c(O)c1`, the “cytotoxicity” value is 8.21% [at 35.3 µM] (inactive).
Regarding `CCNc1cccc(C)c1`, the Potency result is “inactive”.
As to `CCCCOC(=O)c1ccc(N)cc1`, the “cytotoxicity” value is 3.92% (inactive).
Consider `CCCCCCC=O`, for which the Potency entry was “inactive”.
In the case of `CC(CCl)OP(=O)(OC(C)CCl)OC(C)CCl` (stereo unspecified), the Potency entry was “inactive”.
For the compound `CCCCCCCCCCCC(=O)OC`, the Potency result was “inactive”.
For the compound `COC(=O)c1cccnc1`, the Potency result is “inactive”.
Take `C=CCc1ccc(OC)c(OC)c1`: the Potency result is “inactive”.
`CCCCCCCCCCCCCCCC(=O)OC(C)C`: the Potency result is “inactive”.

Another experiment in a line: A CellTox Green Cytotoxicity Assay to monitor cytotoxicity in HepG2 cells - 40 hour (AID 1224879). Further: nearly all actives have a fitted effect of over 40% in size. As to conditions: CellTox Green fluorescence; series mostly up to 76.8 µM; cytotoxicity increase: at the top concentration. The method in brief:
as §1
Consider `CC1(C)NC(=O)NC1=O`, for which the Potency result is “inactive”.
Take `CCCCCCCCCCN`: the Potency entry was “inactive”.
As for `C[Si]1(C)O[Si](C)(C)O[Si](C)(C)O[Si](C)(C)O1`, the Potency result was “inactive”.
On to `O=C(O)/C=C/C(=O)O`, for which the Potency result is “inactive”.
`CC(C)OC(=O)COc1ccc(Cl)cc1Cl`: the Potency entry was “inactive”.
In the case of `O=C(OCC1CCC2OC2C1)C1CCC2OC2C1` (stereo unspecified), the Potency entry was “inactive”.
With `O=C1c2ccccc2CCc2ccccc21`, the Potency result is “inactive”.
As to `Nc1nc(N)nc(-c2ccccc2)n1`, the Potency result is “inactive”.
The same measure, in the same setting: for `C[C@]12CC[C@@H]3c4ccc(O)cc4CC[C@H]3[C@@H]1C[C@@H](O)[C@@H]2O` the value was “inactive”.
In the case of `CCO[Si](CCC#N)(OCC)OCC`, the Potency result was “inactive”.
Take `O=C1CCCC1`: the Potency result is “inactive”.
The same measure, in the same setting: for `O=C(O)c1ccc(S(=O)(=O)N(Cl)Cl)cc1` the value was “inactive”; for `CCCCCCCCCCCCCCCCO`, “inactive”.
Regarding `CC(C)CC(=O)CC(C)CC(C)C` (stereo unspecified), the “cytotoxicity increase” value is -11.8% (inactive).
`C=C(C)CNCC`: the Potency result was “inactive”.
Still for that read-out and setting: for `CNC(=O)Oc1ccc2c(c1)[C@]1(C)CCN(C)[C@@H]1N2C` the value was “inactive”; for `C=Cc1ccc(C)cc1`, “inactive”.
The same measure, in the same setting: for `O=c1[nH]cnc2[nH]ncc12` the value was “inactive”; for `CCOCC(=O)O`, “inactive”; for `COc1ccccc1OCC(O)CO` (stereo unspecified), “inactive”.
Turning to `CCCCCCCC=O`, the Potency result was “inactive”.
On to `CC(=O)Oc1ccc(C)cc1`, for which the “cytotoxicity increase” value is -13.3% [at 35.3 µM] (inactive).
Take `CSc1ccc(Cl)cc1`: the “cytotoxicity increase” value is 12.7% (inactive).
For `CN1C(=O)CC[C@H]1c1cccnc1`, the Potency entry was “inactive”.
Turning to `C=CC(=O)OCCC(=O)O`, the Potency entry is “inactive”.
Regarding `CNC(=S)N(C)C`, the Potency result is “inactive”.
For the compound `CCCOC(=O)c1ccccc1`, the Potency result is “inactive”.
Consider `Cc1ccc(S(=O)(=O)N=C=O)cc1`, for which the Potency entry is “inactive”.
For `Cc1ccc(C(C)C)c(O)c1`, the “cytotoxicity increase” value is -1.63% [at 35.3 µM] (inactive).
`CCNc1cccc(C)c1`: the Potency result was “inactive”.
Same read-out and setting: then `CCCCOC(=O)c1ccc(N)cc1`, with “inactive”; and `CCCCCCC=O`, with “inactive”.
`CC(CCl)OP(=O)(OC(C)CCl)OC(C)CCl` (stereo unspecified): the Potency result was “inactive”.
On to `CCCCCCCCCCCC(=O)OC`, for which the Potency entry was “inactive”.
As for `COC(=O)c1cccnc1`, the Potency entry is “inactive”.
As to `C=CCc1ccc(OC)c(OC)c1`, the Potency entry was “inactive”.
For `CCCCCCCCCCCCCCCC(=O)OC(C)C`, the Potency result was “inactive”.
